High-throughput results (PubChem BioAssay)
Rows were chosen to be rich in hits. Some 1.4% of all compounds tested hit in one or more screens of this group.
PKM2 activator – increases activity of human pyruvate kinase M2. purified PKM2, Kinase-Glo ATP luminescence, activation; response scale: 0% is enzyme alone, no compound. P14618. 260,000 compounds, 0.34% hits. Potency, µM (doses to about 57.5 µM), for the others: top-dose activation, actives largely listed as activators; note: potency is the fitted concentration of half-maximal effect; nearly all actives have a fitted effect of over 55% in size
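Purified hPK-M2 (>95% pure) converted ADP (0.1 mM final) to ATP with 0.5 mM PEP in 50 mM imidazole pH7.2, KCl, MgCl2, Tween 20, BSA; 1 h at room temperature. ATP detected by Kinase-Glo luminescence.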
LDHA inh – blocks human lactate dehydrogenase A; activity change, % (values are at about 110 or 230 µM); 480,000 compounds, 0.15% hits; P00338; purified LDHA, NADH/diaphorase-resazurin fluorescence; active compounds read low; AID 1347041; in the data active = activity change below about -30%; inconclusive = mostly about -25% to -30%;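 note: plate controls were DMSO wells for no effect and wells without enzyme for full effect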
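LDH5 2 nM; NADH 0.06 mM, pyruvate 0.2 mM; 200 mM Tris pH 7.4, EDTA, Tween-20; 5 min RT. Detection: diaphorase 0.133 mg/mL + resazurin 37 µM, fluorescence ex540/em590 at 0 and 20 min; normalized to enzyme-free and DMSO wells.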
IDH1 R132H inh – inhibitors of human mutant IDH1 R132H | IDH1-R132H enzyme, NADPH consumption, diaphorase/resazurin fluorescence | AID 602179 | O75874 | 390,000 compounds, 0.093% hits | Potency, µM (series often up to 76.6 µM), inactives show top-dose activity change, negative = inhibition, usual class: inhibitors; note: potency is the fitted concentration of half-maximal effect; nearly all actives have a fitted effect of over 65% in size
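IDH1-R132H (0.5 ug/mL) preincubated 30 min with compound, then NADPH (0.016 mM) and alpha-KG (2 mM) added; 80 min at RT, pH 7.5. Remaining NADPH coupled via diaphorase/resazurin to fluorescence (540/590 nm); concentration-response curves normalized to no-enzyme control.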
TrxR1 substrate – is turned over as a substrate by rat TrxR1; O89049; purified TrxR1 substrate turnover, NADPH consumption readout; Potency, µM (series often up to 114 µM), for the others: at the highest dose activity change, negative = substrate turnover; 390,000 compounds, 0.01% hits; note: potency is the fitted concentration of half-maximal effect; nearly all actives have a fitted effect of over 50% in size
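Rat TrxR1, dispensed at 90 nM, was prereduced with 400 uM NADPH (final) for 5 min at ~22 deg C, then incubated with compound 15 min before 400 uM selenite. A first-read NADPH fluorescence drop versus no-compound background flagged substrates.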
rTrxR1 inhibitor – blocks rat thioredoxin reductase 1 | 390,000 compounds, 1% hits | recombinant rTrxR1, NADPH fluorescence consumption, selenite substrate | AID 588453 | Potency, µM (top dose mostly 114 µM), for inactives: at the top dose activity change, negative = inhibition, actives largely listed as inhibitors; note: potency is the fitted concentration of half-maximal effect; nearly all actives have a fitted effect of over 65% in size
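Rat TrxR1 (90 nM in the dispensed reagent) was pre-reduced with 400 uM NADPH for 5 min at room temperature, then incubated with compound for 15 min. After 400 uM selenite was added, NADPH fluorescence (Ex 340/Em 450 nm) was followed for 8 min.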
GLS inhibitor – blocks human kidney-isoform glutaminase activity. O94925. GLS enzymatic activity, qHTS titration. Potency, µM (highest dose often 45.5 µM), without a hit: at the top dose activity change, negative = inhibition, usual class: inhibitors. 410,000 compounds, 0.21% hits; note: potency is the fitted concentration of half-maximal effect
Target sequence (O94925 whole entry, looked up, canonical isoform): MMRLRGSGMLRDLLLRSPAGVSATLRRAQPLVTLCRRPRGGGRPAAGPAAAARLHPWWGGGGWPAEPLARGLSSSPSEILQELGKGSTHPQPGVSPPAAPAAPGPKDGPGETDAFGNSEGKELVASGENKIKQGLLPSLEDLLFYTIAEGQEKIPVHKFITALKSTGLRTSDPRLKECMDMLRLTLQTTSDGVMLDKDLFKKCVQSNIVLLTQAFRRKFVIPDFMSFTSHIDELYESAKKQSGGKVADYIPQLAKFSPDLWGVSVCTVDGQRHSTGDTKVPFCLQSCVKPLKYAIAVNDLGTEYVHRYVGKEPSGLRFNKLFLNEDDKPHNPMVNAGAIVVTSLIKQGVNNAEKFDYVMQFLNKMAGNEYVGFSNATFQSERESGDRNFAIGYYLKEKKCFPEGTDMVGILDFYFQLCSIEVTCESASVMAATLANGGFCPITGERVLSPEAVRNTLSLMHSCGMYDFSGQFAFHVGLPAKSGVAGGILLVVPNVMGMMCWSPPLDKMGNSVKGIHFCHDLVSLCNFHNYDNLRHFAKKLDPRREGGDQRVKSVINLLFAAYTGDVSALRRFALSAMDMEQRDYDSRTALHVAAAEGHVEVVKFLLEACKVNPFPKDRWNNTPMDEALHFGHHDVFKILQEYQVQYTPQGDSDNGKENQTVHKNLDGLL
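Coupled fluorescence readout: glutamate oxidase/HRP/Amplex Red detect glutamate formed by hKGA from L-glutamine (1 mM solution added). Buffer 45 mM KH2PO4 pH 8.2, 0.02% Tween-20; reads at t0 and 30 min RT.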
* marks the source's active call; other numbers are inactive results; ? = inconclusive; . = not tested or not shown; [ ] = dose if it differs, or a comment. Unless noted, calls come from the whole dose curve; as a rule, active = well fitted curve in the direction sought with a large enough effect; inconclusive = small, poorly fitted or top-dose-only effect, or another doubt; inactive = no such curve, though single readings can be large; an effect the other way counts as inactive or inconclusive. Unless noted, % is set by controls: 0 for no effect and ±100 for the full control effect.

SMILES	PKM2 activator	LDHA inh	IDH1 R132H inh	TrxR1 substrate	rTrxR1 inhibitor	GLS inhibitor
O=C(CCl)N1c2ccccc2Oc2ccc3ccccc3c21	.	38	25%	8%	2.5µM*	-12%
CCOc1ccccc1-c1cc(C(=O)O)c2ccccc2n1	.	-14	.	.	.	.
O=C(O)c1cnc(-c2ccccc2)nc1Sc1ccccc1Cl	-4%	-31*	-5%	6%	13%	23%
CC1(C)CC[C@]2(C(=O)n3ccnc3)CC[C@]3(C)[C@H](C(=O)C=C4[C@@]5(C)C=C(C#N)C(=O)C(C)(C)[C@@H]5CC[C@]43C)[C@@H]2C1	.	-4	-11%	16%[57.1 µM]	11%[11.4 µM]	10µM*
COC(=O)c1ccc(C(=O)OC)c(NC(=O)/C=C/C(=O)O)c1	2%	-6	26%	31%	45µM*	5%
COc1ccc(C(=O)COC(=O)CCS(=O)(=O)c2ccc(C)cc2)c(OC)c1	.	0	3%	-8%	-7%	4%
CCC(NC(=O)C(C)c1ccc(-c2ccccc2)c(F)c1)C(=O)O (stereo not given)	.	-4	.	.	.	.
O=C(NC(=S)Nc1ccc2c(c1)OCCO2)c1ccccc1	3%	-5	3%	0%	7.1µM*	30%
CCCn1cnc2c(Sc3c([N+](=O)[O-])ncn3C)nc(N)nc21	.	-2	1%	-4%	3.2µM*	7%
O=C(Nc1cc(C(F)(F)F)ccc1C(=O)O)c1ccccc1Cl	.	-4	.	.	.	.
COc1ccc(NC(=O)NC2(C(F)(F)F)Oc3ccccc3O2)cc1	.	72	.	.	.	.
O=C(CS(=O)c1ccccc1[N+](=O)[O-])Oc1ccc(Br)cc1 (stereo not given)	-2%	-2	-2%	-3%	?	17%
CCN(CC)CC1CCN(C(=O)c2cc(=O)[nH]c3ccccc23)CC1	.	0	.	.	.	.
CCCN(CCC)C1CC(=O)N(Cc2ccccc2)C1=O (stereo not given)	16%	-1	0%	7%	20µM*	12%
CNS(=O)(=O)c1cc2c3c(cccc3c1)C(=O)NC2=O	13µM*	-1	3%	3%[57.1 µM]	15%[57.1 µM]	4%
Fc1ccc(N=C2NN=C(c3cc(F)ccc3F)CS2)cc1	-11%	0	11µM*	12%[57.1 µM]	22%	-10%
Cc1ccc2[nH]c(C(=O)NCc3ccccc3)cc2c1	.	0	.	.	.	.
Cn1cc(CCNC(=O)CC2C(=O)NCCN2Cc2cccc(Oc3ccccc3)c2)cn1 (stereo not given)	5%	2	7%	17%	25µM*	-10%
CCN(CC)c1ccc(C2Nc3cccc4cccc(c34)N2)cc1	-4%	-1	10%	0%	2%	-1%
O=C(c1ccco1)N1CCN(Cc2c(Cl)cccc2Cl)CC1	2%	-2	-6%	0%	14%	-5%
O=C(NCCOC(=O)c1ccc(S(=O)(=O)N2CCOCC2)cc1)c1cccnc1	10%	-7	4%	16%[57.1 µM]	17%[57.1 µM]	8%
Cc1ccc(NS(=O)(=O)c2ccc(/C=C/C(=O)O)cc2)cc1Cl	?	-5	14%	-1%[57.1 µM]	8%[57.1 µM]	5%
O=C(OCn1ncc(Cl)c(Cl)c1=O)c1cccc(C(F)(F)F)c1	3%	13	-3%	3%	16µM*	-4%
Cc1ccc(-c2nc(CS(=O)CC(=O)NC3CCC(C)CC3)c(C)o2)cc1 (stereo not given)	4%	-6	1%	22%[57.1 µM]	16µM*	-2%
Cc1cccc(NC(=O)c2ccc(F)c(S(=O)(=O)NCc3ccco3)c2)c1	.	0	0%	-8%	79µM*	-13%
Cc1ccc(NCCC(=O)c2cccc([N+](=O)[O-])c2)cc1	-1%	2	4%	8%[57.1 µM]	3.5µM*	-13%
Cc1cc(C)nc(NS(=O)(=O)c2ccc(Nc3nc(-c4ccc(C(C)C)cc4)cs3)cc2)n1	.	-3	.	.	.	.
O=C(c1ccc(S(=O)(=O)c2ccccc2Cl)c([N+](=O)[O-])c1)N1CCN(Cc2ccccc2)CC1	11µM*	2	2%	-3%	?	-13%
COc1ccc(N(Cc2ccccc2)C(=O)c2nc(S(C)(=O)=O)ncc2Cl)cc1	.	-6	-1%	7%	1µM*	8%
CC(=O)NC1=NN(C(C)=O)C(c2cc(Br)ccc2OCc2ccc(C)cc2)S1 (stereo not given)	.	8	.	.	.	.
